Source: PubChem BioAssay (National Center for Advancing Translational Sciences (NCATS))
A549 viability – Nrf2 qHTS screen for inhibitors: counterscreen for cytotoxicity. Potency, µM (top dose mostly 46 µM), usual class: inhibitors. 0.16% of 390,000 active. A549 ARE-Fluc cells, CellTiter-Fluor viability, 18-24 h
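A549 ARE_Fluc cells in 5% FBS OPTI-MEM were exposed to compounds in concentration-response for 18-24 h at 37 deg C. Viability was read by CellTiter-Fluor fluorescence (Ex 405/Em 525) after 30 min, before the luciferase read.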
mIDH1 inhibitor – qHTS for Inhibitors of mutant isocitrate dehydrogenase 1 (IDH1): qHTS. Potency, µM (highest dose often 76.6 µM), usual class: inhibitors. 0.093% of 390,000 active. Isocitrate dehydrogenase [NADP] cytoplasmic (Homo sapiens), O75874. IDH1-R132H enzyme, NADPH consumption, diaphorase/resazurin fluorescence; note: nearly all actives have a fitted effect of over 65% in size
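IDH1-R132H (0.5 ug/mL) preincubated 30 min with compound, then NADPH (0.016 mM) and alpha-KG (2 mM) added; 80 min at RT, pH 7.5. Remaining NADPH coupled via diaphorase/resazurin to fluorescence (540/590 nm); concentration-response curves normalized to no-enzyme control.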
LDHA block – qHTS assay for inhibitors of human lactate dehydrogenase. L-lactate dehydrogenase A chain (Homo sapiens), P00338. purified LDHA, NADH/diaphorase-resazurin fluorescence; stronger effect = lower value. activity change, % (values are at about 110 or 230 µM). 0.15% of 480,000 active. AID 1347041, 2019; in the data active = activity change below about -30%; inconclusive = mostly about -25% to -30%
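LDH5 2 nM; NADH 0.06 mM, pyruvate 0.2 mM; 200 mM Tris pH 7.4, EDTA, Tween-20; 5 min RT. Detection: diaphorase 0.133 mg/mL + resazurin 37 µM, fluorescence ex540/em590 at 0 and 20 min; normalized to enzyme-free and DMSO wells.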
Nrf2 activator – qHTS of Nrf2 Activators | AREc32 ARE-luciferase reporter (MCF7-derived line), luminescence, 24 h | Potency, µM (doses to about 46.1 µM), actives largely listed as activators | 0.31% of 410,000 active | AID 624171, 2012; note: nearly all actives have a fitted effect of over 65% in size
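For detection, Steady-Glo was added and plates sat 30 min at RT; before that, AREc32_Fluc cells grown overnight in OPTI-MEM/5% FBS had been treated with 23 nL compound for 24 hr at 37 deg C.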
12-LOX inh – Primary qHTS assay for inhibitors of human arachidonate 12S-lipoxygenase (ALOX12): Round 2; purified 12hLO, xylenol orange hydroperoxide absorbance; Potency, µM (series often up to 108 µM), most hits filed as inhibitors; 1.1% of 580,000 active; AID 1671190, 2021
Target sequence (P18054 whole entry, looked up): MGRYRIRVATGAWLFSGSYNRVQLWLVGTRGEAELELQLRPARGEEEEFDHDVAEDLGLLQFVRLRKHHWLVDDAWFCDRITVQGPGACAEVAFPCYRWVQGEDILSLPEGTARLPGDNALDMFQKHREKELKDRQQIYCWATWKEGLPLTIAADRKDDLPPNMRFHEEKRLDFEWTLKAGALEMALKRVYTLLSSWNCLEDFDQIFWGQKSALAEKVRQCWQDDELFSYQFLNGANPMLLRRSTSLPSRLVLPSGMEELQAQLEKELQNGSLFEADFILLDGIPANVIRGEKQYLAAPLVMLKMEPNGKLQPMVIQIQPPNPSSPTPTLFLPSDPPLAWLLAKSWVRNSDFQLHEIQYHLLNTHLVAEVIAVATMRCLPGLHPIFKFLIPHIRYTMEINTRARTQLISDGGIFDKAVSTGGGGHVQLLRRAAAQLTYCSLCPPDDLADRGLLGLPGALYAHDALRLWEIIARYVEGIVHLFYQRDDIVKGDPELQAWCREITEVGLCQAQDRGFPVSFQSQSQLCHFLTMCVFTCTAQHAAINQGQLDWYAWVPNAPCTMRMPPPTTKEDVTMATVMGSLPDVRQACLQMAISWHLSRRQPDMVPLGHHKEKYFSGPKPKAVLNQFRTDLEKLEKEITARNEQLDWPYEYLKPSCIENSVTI
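Purified human 12hLO at 150 nM in 25 mM Hepes, 0.01% Triton X-100, pH 7.0, preincubated 15 min at room temperature with compound. Reaction started with 40 uM arachidonic acid, 30 min at room temperature. Hydroperoxide measured by Fe-xylenol orange, 573/405 nm absorbance ratio.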
Nrf2 block – Nrf2 qHTS screen for inhibitors. AID 504444, 2011. Potency, µM (highest dose often 46 µM), most hits filed as inhibitors. A549 ARE-Fluc reporter, luciferase luminescence, 18-24 h. 2.1% of 360,000 active; note: nearly all actives have a fitted effect of over 60% in size
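Reporter: ARE-Fluc in A549. Exposure: 18-24 h, 37 °C, 5% CO2, 5% FBS OPTI-MEM. Readouts: fluorescent cytotoxicity (CellTiter-Fluor), then luminescent Nrf2 signal after BugLite.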
Numbers stand for hits; - = inactive; ? = inconclusive; . = no result given; [ ] = remark or other dose. An excerpt weighted towards active compounds, which were near 2.7% of everything screened. Unless noted, calls come from the whole dose curve; as a rule, active = well fitted curve in the direction sought with a large enough effect; inconclusive = small, poorly fitted or top-dose-only effect, or another doubt; inactive = no such curve, though single readings can be large; an effect the other way counts as inactive or inconclusive.

SMILES	A549 viability	mIDH1 inhibitor	LDHA block	Nrf2 activator	12-LOX inh	Nrf2 block
CN1C(=O)C(n2ccc3ccccc32)c2cc(Cl)ccc21 (stereo not drawn)	.	.	.	.	-	.
NC(=O)C[n+]1cccc2ccccc21	?	-	-	-	?	-
Cc1cccc(/C(N)=N/OC(=O)c2cccc3ccccc23)c1	.	.	.	.	-	.
O=C(CN1CCCCC1)Nc1nnc(-c2ccccc2)s1	-	-	-	?	-	-
Cc1cccc2[nH]c(C(=O)OCC(=O)Nc3ccccc3)cc12	.	.	-	.	?	.
COc1cc(SC)ccc1C(=O)OC(C(=O)c1ccccc1)c1ccccc1 (stereo not drawn)	.	.	-33	.	-	.
CC(C)CN(C)C(=O)/C=C/c1ccc(-c2ccccc2)s1	.	.	-	.	?	.
C/C(=N\NC(=O)C(c1ccccc1)c1ccccc1)c1ccccn1	?	-	-	-	-	12µM
CN(C)CCSc1nc(N2CCOCC2)c2c(c1C#N)CCCC2	.	.	-	.	?	.
CCc1ccc(-c2cc3c(=O)[nH]nc(SCC(=O)NC(C)C)n3n2)cc1	.	.	-	.	-	.
Cc1ccc2cc3cc(C(=O)NC4CCCCCC4)sc3nc2c1	.	.	-	.	?	.
C[C@@H]1CC[C@]2(C(=O)O)CC[C@]3(C)C(=CCC4[C@]56CC[C@@](O)(OC5)C(C)(C)C6CC[C@]43C)C2[C@H]1C (stereo partly drawn)	-	-	-	-	.	15µM
O=C(/C=C\c1ccccc1OC(=O)c1ccccc1F)c1cc2ccccc2o1	?	-	-	11.2µM	-	?
Cc1ccc(-n2ncc(C(=O)NCc3cccs3)c2C2CCN(C(=O)OC(C)(C)C)CC2)cc1C	-	-	-	-	-	20.6µM
Cc1cccc(N=CC=C2OC(C)(C)C(C)(C)O2)c1	-	-	-	-	-	-
CCCC(=O)Nc1ccc2nc(N3CCN(C(=O)OCC)CC3)cc(C(=O)O)c2c1	.	.	-	.	7.94µM	.
CCc1ccc(C(=O)N2CCN(c3nc4ccccc4o3)CC2)cc1	.	.	-	.	-	.
O=C(Nc1cccc(S(=O)(=O)N2CCCCCC2)c1)c1cc(=O)c2ccccc2o1	-	-	-	-	-	18µM
O=C(OCc1ccc([N+](=O)[O-])cc1)C1CC2CCCC(C1)C2=O (stereo not drawn)	.	.	-	.	?	.
Oc1ccc(Nc2ccc3ccccc3c2)cc1	?	-	-	-	45µM	-
Cc1nc(N2CCC(C)CC2)c2c(C)c(C(=O)Nc3ccc(C(F)(F)F)cc3)sc2n1	?	-	-	-	-	21µM
S=C1Cc2ccccc2N1	16µM	37µM	-	-	?	12µM
N#CCCN1CCN(c2ccc(C(=O)O)cc2NS(=O)(=O)c2ccc(F)cc2)CC1	.	.	-	.	?	.
COC(=O)Nc1ccc(S(=O)(=O)N2CCCC(C(=O)N3CCCCC3)C2)cc1 (stereo not drawn)	-	-	-	-	-	16.4µM
CCNC(=S)N/N=C/c1cccc(OCc2c(F)cccc2Cl)c1	-	-	-	-	40µM	?
SMILES	A549 viability	mIDH1 inhibitor	LDHA block	Nrf2 activator	12-LOX inh	Nrf2 block
Cc1ccc2nc(-c3ccc(N=Nc4cc(S(=O)(=O)O)c5ccccc5c4O)cc3)sc2c1S(=O)(=O)O	13µM	.	-	.	.	-
O=C(NS(=O)(=O)NC(=O)c1ccccc1)c1ccccc1	.	.	-	.	11µM	.
O=C(c1cc(-c2ccncc2)nc2ccccc12)N1CCN(C(=O)C2CC2)CC1	.	.	-	.	-	.
N#Cc1c(N)sc2c1CCCCCC2	-	-	-	-	35µM	-
COc1ccc(-c2csc(NC(=O)c3ccccc3C(=O)O)n2)cc1	-	-	-	-	-	-
CCc1ccc2cc(-c3ccc(C)c(C)c3)cn2c1	.	.	-	.	25µM	.
O=C(NCCN1CCOCC1)c1nn2c(C(F)(F)F)cc(-c3cccs3)nc2c1Cl	.	.	-	.	-	.
CCN(C(C)=O)c1cnc(C=NNC(N)=S)c2ccccc12	?	-	-	-	?	8.2µM
CC(=O)Nc1ccc(S(=O)(=O)N2CCN(C(=O)C3COc4ccccc4O3)CC2)cc1 (stereo not drawn)	-	-	-	-	-	?
C#CCNC(=O)CCc1ccco1	.	.	-	.	?	.
COc1cccc(N2C(=O)NC(=NC3CCCCC3)C23CCCN(CC2CC2)C3)c1 (stereo not drawn)	.	.	.	.	-[6.33 µM]	.
Cc1ccc(-c2nc3ccccn3c2C=O)cc1	-	-	-	-	-	?
COC(=O)C1=C(C)N(Cc2ccccc2)C(=S)NC1c1ccc(-c2ccccc2)cc1 (stereo not drawn)	.	.	.	.	22µM	.
COc1ccccc1CC(Cc1nc2ccccc2[nH]1)c1nc2ccccc2[nH]1 (stereo not drawn)	-	-	-	-	-	-
CC(=O)c1c(C)oc2ccc(N(C(=O)c3ccncc3)S(=O)(=O)c3ccc(C)cc3C)cc12	-	-	-	-	-	?
Clc1cccc(-c2ccc(CNc3ncn[nH]3)o2)c1	.	.	-	.	-	.
c1ccc(-c2nc(CSC3=NCCCN3)cs2)cc1	.	.	-	.	15.8µM	.
CCN(CC)c1ccc(/C=N/N2C(=O)c3ccccc3C2=O)c(O)c1	-	-	-	-	-	-
C/C(N)=C(/C#N)C(=O)CSc1nc2scc(-c3ccccc3)c2c(=O)n1C	-	-	-	-	-	15µM
CN(C)/C=C/C(=O)c1ccc(Br)cc1	-	-	-	-	7.9µM	?
COc1ccc(C(=O)Nc2nc(-c3ccc(Br)s3)ns2)cc1	.	.	-30.3	.	-	.
CCN(CC)CCNC(=O)c1ccc2ccccc2n1	.	.	-	.	-	.
COc1ccc(NC(=O)CN2C(=O)c3cccnc3Sc3ccccc32)cc1OC	-	-	-	-	-	-
CC(C)CCNc1nc(-c2ccc3c(c2)NC(=O)CO3)cs1	.	.	-	.	-	.
COc1cc2c3cc1OCc1c(O)c(OC)cc4c1C(Cc1ccc(cc1)Oc1cc(ccc1O)CC3N(C)CC2)N(C)CC4 (stereo not drawn)	-	.	.	.	.	-
CCc1ccc(OCC(=O)c2c(O)c3ccccc3oc2=O)cc1	-	-	-	-	?	-
Cc1ccc(S(=O)(=O)N2CCOCC2)cc1NC(=O)CNCC1CCCCC1	-	-	?	-	-	-
CC(NC(=O)Cc1ccc(N(Cc2ccc(F)cc2)C(=O)c2ccco2)cc1)c1ccccc1 (stereo not drawn)	.	.	.	.	-	.
CCN(/C=N/c1sc2c(c1C#N)CCCCC2)CC	-	-	-	-	45µM	.
